# Inconclusive results are not listed. Where a call stands in place of a potency, no number is given. Calls of active or inactive are those of the source. The call rests on the fitted dose curve; in most records, active means well fitted curve in the direction sought with a large enough effect; inconclusive means small, poorly fitted or top-dose-only effect, or another doubt; inactive means no such curve, though single readings can be large; an effect the other way counts as inactive or inconclusive.
# How the values were obtained:
# [1] = Quantitative highthroughput screen to assess conditional lethalithy of NOMO1 cells grown in RPMI1640 with untreated serum (RPMI+s) (AID 1963876); details: NOMO1 AML cells in RPMI+serum, CellTiter-Glo viability, 48 h; series mostly up to 45.8 µM; further: nearly all actives have a fitted effect of over 35% in size; further: potency means the concentration at half of the fitted maximal effect
# Method in brief: (§1)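 Each medium arm—HPLM with 10% dialyzed FBS, or RPMI1640 with 5 mM glucose and 10% untreated or dialyzed FBS—was screened against an 11-point, 3-fold compound titration for 48 h at 37 °C, with CellTiter-Glo luminescence as endpoint.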
# [2] = Quantitative highthroughput screen to assess conditional lethalithy of NOMO1 cells grown in RPMI1640 with dialyzed fetal bovine serum (RPMI+ds) (AID 1963877); details: NOMO1 in RPMI+dialyzed FBS viability, ATP luminescence, 48 h; series mostly up to 45.8 µM; further: nearly all actives have a fitted effect of over 30% in size; further: potency means the concentration at half of the fitted maximal effect
# Method in brief: as §1
# [3] = Quantitative highthroughput screen to assess conditional lethalithy of P12 Ichikawa cells grown in Human Plasma-Like Medium with dialyzed fetal bovine serum (HPLM+ds) (AID 1963879); details: ATP luminescence, 48 h; Potency: viability; series mostly up to 45.8 µM; further: nearly all actives have a fitted effect of over 35% in size; further: potency means the concentration at half of the fitted maximal effect
# Method in brief: as §1
# [4] = Quantitative highthroughput screen to assess conditional lethalithy of P12 Ichikawa cells grown in RPMI1640 with dialyzed fetal bovine serum (RPMI+ds) (AID 1963880); details: ATP luminescence, 48 h; Potency: P12-Ichikawa viability; series mostly up to 45.8 µM; further: nearly all actives have a fitted effect of over 35% in size; further: potency means the concentration at half of the fitted maximal effect
# Method in brief: as §1
# [5] = Quantitative highthroughput screen to assess conditional lethalithy of P12 Ichikawa cells grown in RPMI1640 with untreated serum (RPMI+s) (AID 1963881); details: ATP luminescence, 48 h; Potency: viability; series mostly up to 45.8 µM; further: nearly all actives have a fitted effect of over 35% in size; further: potency means the concentration at half of the fitted maximal effect
# Method in brief: as §1
# [6] = Quantitative highthroughput screen to assess conditional lethalithy of SEM cells grown in Human Plasma-Like Medium with dialyzed fetal bovine serum (HPLM+ds) (AID 1963882); details: SEM B-ALL cells in HPLM+ds, CellTiter-Glo viability, 48 h; series mostly up to 45.8 µM; further: nearly all actives have a fitted effect of over 35% in size; further: potency means the concentration at half of the fitted maximal effect
# Method in brief: as §1
# [7] = Quantitative highthroughput screen to assess conditional lethalithy of SEM cells grown in RPMI1640 with unreated serum (RPMI+s) (AID 1963883); details: SEM B-ALL cells, CellTiter-Glo viability, 48 h; series mostly up to 45.8 µM; further: nearly all actives have a fitted effect of over 35% in size; further: potency means the concentration at half of the fitted maximal effect
# Method in brief: as §1
# [8] = Quantitative highthroughput screen to assess conditional lethalithy of SEM cells grown in RPMI1640 with dialyzed fetal bovine serum (RPMI+ds) (AID 1963884); details: SEM B-ALL cells, RPMI+dialyzed FBS, CellTiter-Glo viability, 48 h; series mostly up to 45.8 µM; further: nearly all actives have a fitted effect of over 35% in size; further: potency means the concentration at half of the fitted maximal effect
# Method in brief: as §1
# [9] = Quantitative highthroughput screen to assess conditional lethalithy of NOMO1 cells grown in Human Plasma-Like Medium with dialyzed fetal bovine serum (HPLM+ds) (AID 1963878); details: NOMO1 AML cells in HPLM+ds, CellTiter-Glo viability, 48 h; series mostly up to 45.8 µM; further: nearly all actives have a fitted effect of over 35% in size; further: potency means the concentration at half of the fitted maximal effect
# Method in brief: as §1
# [10] = Cellular viability qHTS for adrenocortical cancer (ACC) cell line SW-13 (AID 1963989); details: SW-13 ACC cells viability, CellTiter-Glo, 48 h; activity (max response): hits give low values;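 further: cells grown in serum-free medium with ITS supplement; nearly all actives have a fitted effect of over 65% in size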
# Method in brief: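 Viability was read as CellTiter-Glo luminescence after 48 h compound treatment (up to 46 uM final) of SW-13 cells grown serum-free; titration curves were fit with a four-parameter logistic model to give IC50 and efficacy.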
# [11] = Cellular viability qHTS for adrenocortical cancer (ACC) cell line NCI-H295R (AID 1963990); details: CellTiter-Glo ATP luminescence, 48 h; series mostly up to 46.1 µM; further: nearly all actives have a fitted effect of over 60% in size; further: potency means the concentration at half of the fitted maximal effect
# Method in brief: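 CellTiter-Glo ATP luminescence, read 48 h after compound addition, measured viability of NCI-H295R adrenocortical cells grown serum-free with ITS. Final concentrations spanned up to 46 uM. Data normalized to DMSO and doxorubicin, fitted for IC50 and maximal response.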
SMILES,Potency [1],Potency [2],Potency [3],Potency [4],Potency [5],Potency [6],Potency [7],Potency [8],Potency [9],activity (max response) [10],Potency [11]
CCOC(=O)O[C@]1(C(=O)OCCl)CC[C@@H]2[C@H]3CCC4=CC(=O)C=C[C@]4(C)[C@@H]3[C@@H](O)C[C@@]21C,inactive,inactive,inactive,inactive,inactive,inactive,inactive,inactive,–,–,–
COc1cc(OC)cc(-c2ccc3ncc4ccc(=O)n(-c5ccc(N6CCNCC6)c(C(F)(F)F)c5)c4c3c2)c1,inactive,8.33 µM (active),–,–,–,14.8 µM (active),16.6 µM (active),–,14.8 µM (active),–,–
O=C(O)[C@@H](c1ccc(OCc2ccc3ccccc3n2)cc1)C1CCCC1,inactive,inactive,inactive,inactive,inactive,inactive,inactive,–,–,-1.81% (inactive),inactive
Cc1cncc2cccc(S(=O)(=O)N3CCCN(C(=O)CN)C[C@@H]3C)c12,5.9 µM (active),4.18 µM (active),5.26 µM (active),6.62 µM (active),6.62 µM (active),–,5.26 µM (active),4.18 µM (active),–,-18.3% (inactive),inactive
CCN1CCCC1CNC(=O)c1cc(S(N)(=O)=O)ccc1OC (centres undefined),inactive,inactive,inactive,inactive,inactive,–,–,–,–,–,–
CC[C@@H]1C=C(C)C[C@H](C)C[C@H](OC)[C@H]2O[C@@](O)(C(=O)C(=O)N3CCCC[C@@H]3C(=O)O[C@H](C(C)=C[C@@H]3CC[C@H](Cl)[C@H](OC)C3)[C@H](C)[C@@H](O)CC1=O)[C@H](C)C[C@H]2OC,inactive,inactive,inactive,inactive,inactive,–,inactive,–,–,–,–
NC(=O)C1CCCc2c1[nH]c1ccc(Cl)cc21 (centres undefined),8.33 µM (active),8.33 µM (active),–,–,–,2.35 µM (active),5.26 µM (active),4.18 µM (active),5.9 µM (active),-13.4% (inactive),inactive
C[C@@H]1O[C@@H](O[C@H]2CC[C@@]3(C)[C@H](CC[C@@H]4[C@H]3C[C@@H](O)[C@]3(C)[C@@H](C5=CC(=O)OC5)CC[C@]43O)C2)C[C@H](O)[C@@H]1O[C@H]1C[C@H](O)[C@H](O[C@H]2C[C@H](O)[C@@H](O)[C@@H](C)O2)[C@H](C)O1 (stereo in doubt),0.605 µM (active),0.382 µM (active),0.0855 µM (active),0.191 µM (active),0.27 µM (active),0.0959 µM (active),0.382 µM (active),0.27 µM (active),–,–,–
CS(=O)(=O)c1ccc(C2=C(c3ccccc3)C(=O)OC2)cc1,inactive,inactive,inactive,inactive,inactive,–,16.6 µM (active),10.5 µM (active),–,-9.09% (inactive),inactive
CC(=O)OCC(=O)[C@@]1(O)[C@H](C)C[C@H]2[C@@H]3C=C(C)C4=Cc5c(cnn5-c5ccccc5)C[C@]4(C)[C@@H]3[C@@H](O)C[C@@]21C,inactive,inactive,–,–,–,–,–,0.0148 µM (active),inactive,3.11% (inactive),25.1 µM (active)
CCOC(=O)C=C[C@H](C[C@@H]1CCNC1=O)NC(=O)[C@@H](CC(=O)[C@@H](NC(=O)c1cc(C)on1)C(C)C)Cc1ccc(F)cc1,inactive,inactive,inactive,inactive,inactive,inactive,inactive,–,–,-3.62% (inactive),inactive
CC(=Cc1ccccc1)C=C1SC(=S)N(CC(=O)O)C1=O,inactive,inactive,inactive,inactive,inactive,inactive,5.9 µM (active),inactive,–,–,–
CC1(C)OC2=C(C(=O)c3ccccc3C2=O)[C@H](NCc2ccccc2)[C@H]1O,4.18 µM (active),9.35 µM (active),14.8 µM (active),16.6 µM (active),8.33 µM (active),11.8 µM (active),7.43 µM (active),–,–,–,–
CON=C(C(=O)N[C@@H]1C(=O)N2C(C(=O)O)=C(Cn3ccc(=N)n3CCO)CS[C@H]12)c1csc(N)n1,inactive,inactive,inactive,inactive,inactive,inactive,inactive,inactive,–,–,–
Clc1ccc2c(N3CCN(CCCN4CCN(c5ccnc6cc(Cl)ccc56)CC4)CC3)ccnc2c1,inactive,inactive,–,–,–,–,7.24 µM (active),–,inactive,-23.4% (inactive),inactive
COc1cc(NC(=O)c2ccc(-c3ccc(Cl)cc3)o2)cc(OC)c1,1.87 µM (active),2.35 µM (active),inactive,inactive,inactive,inactive,inactive,inactive,–,–,–
C[C@H](CCC(=O)O)[C@H]1CC[C@H]2[C@H]3[C@@H](CC[C@]12C)[C@@]1(C)CC[C@@H](O)C[C@H]1C[C@@H]3O,inactive,inactive,inactive,inactive,inactive,inactive,inactive,–,–,–,–
CC(CCc1ccc(O)cc1)NCCc1ccc(O)c(O)c1 (centres undefined),inactive,inactive,–,–,–,20.9 µM (active),20.9 µM (active),20.9 µM (active),inactive,-9.68% (inactive),inactive

# — PubChem BioAssay (NCATS)
